Assay outcomes deposited in PubChem BioAssay by National Center for Advancing Translational Sciences (NCATS).
p53ts 32C tox: cytotoxicity in p53ts cells at permissive temperature; AID 924; Potency, µM (top dose mostly 46.1 µM), without a hit: top-dose activity change, negative = cytotoxicity, hits mostly cytotoxic; H1299-p53A138V at 32C, ATP luminescence viability, 24 h; 0.93% of 130,000 active;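 note: 0% = DMSO and -100% = full killing by reference compound; nearly all actives have a fitted effect of over 55% in size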
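ATP-content luminescence (ATPlite) read-out after 24 h compound exposure at 32C in H1299-p53A138V cells (600/well). Tested up to 46 uM. Normalized to DMSO (0%) and 100 uM tamoxifen (100% killing); Hill-fit AC50.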
IkB signaling: inhibitors of IkB signaling in ABC-DLBCL cells | ABC-DLBCL IkBa-CBG/CBR dual luciferase ratio, 4 h; response scale: scaled: untreated 0%, proteasome inhibitor 100% | Potency, µM (doses to about 57.1 µM), without a hit: at the highest dose IkBa stabilization activation | 0.04% of 110,000 active | AID 445; active = well fitted curve in the direction sought with a large enough effect in the signal ratio, not every such curve was filed as active; inconclusive = small, poorly fitted or top-dose-only effect, or a change in a side signal; the % refers to the signal ratio;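 note: the direction sought is a rising ratio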
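Curves were fitted separately to fusion (green), unfused (red) and ratio luminescence, then classed by r2, magnitude and activity. Cells: OCI-Ly3, 4 h compound plus doxycycline at 37C; 10 uM MG-132 defined full response.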
p53ts 39C kill: p53ts cell cytotoxicity, nonpermissive temperature | H1299-p53A138V viability at 39C, ATP luminescence, 24 h | Potency, µM (top dose mostly 46.1 µM), for the others: top-dose activity change, negative = cell killing, usual class: cytotoxic | 1.5% of 130,000 active; note: % is set by controls: 0 for no effect and ±100 for the full control effect; nearly all actives have a fitted effect of over 55% in size
Imprint erasure: inducers of genomic imprint erasure in mouse ES cells; mouse ES Peg3-LacZ reporter, beta-gal luminescence, 40 h; Potency, µM (highest dose often 60.7 µM), for inactives: top-dose activity change, positive = activation, hits mostly activators; 0.02% of 110,000 active
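Gelatin-coated wells received 300 freshly trypsinized female ES cells with a Peg3LacZ-Neo reporter on the maternal allele, then incubated 40 hours at 37C. BetaGlo was added for 5 minutes at room temperature before a single luminescence read.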
* = called active by the depositor; u = inconclusive; x = no result given; [ ] = another dose, or the depositor's remark. The list is not random: actives were taken first. Their share in the collection is about 1.7%. Unless noted, calls come from the whole dose curve; as a rule, active = well fitted curve in the direction sought with a large enough effect; inconclusive = small, poorly fitted or top-dose-only effect, or another doubt; inactive = no such curve, though single readings can be large; an effect the other way counts as inactive or inconclusive. Potency is the fitted concentration of half-maximal effect.

SMILES	p53ts 32C tox	IkB signaling	p53ts 39C kill	Imprint erasure
O=C1C(Cl)=C(NC2CCc3ccccc32)C(=O)c2ncccc21 (centres undefined)	2.5µM*	x	6.3µM*	-86%
Cc1ccc(C2c3c(-c4cc(C)ccc4O)n[nH]c3C(=O)N2Cc2ccco2)cc1 (centres undefined)	u	u	25µM*	-6%[10.9 µM]
Cc1c(Cl)cccc1-n1c(SCC(=O)NCc2ccccc2)nc2n[nH]c(C)c2c1=N	-12%	u	-10%	11%[10.9 µM]
O=C(Nc1ccc2nc(SCC(=O)N3CCc4ccccc43)sc2c1)c1cccc(F)c1	3%	0%	-20%	-18%[10.9 µM]
Cc1nc2ncnn2c(N2CCN(C(c3ccccc3)c3ccccc3)CC2)c1C	u	u	20µM*	-41%
O=C(/C=C/Nc1ccc(F)cc1)c1ccco1	7.9µM*	u	13µM*	-23%
Cc1cc(C)c(C#N)c(SCC(=O)Nc2ccccc2C(N)=O)n1	13µM*	1%	2µM*	-2%
COc1ccc(CCNC(=O)Cn2nc(C)c3c(C)n(-c4ccc(C)cc4)nc3c2=O)c(OC)c1	4%	u	-14%	-7%[10.9 µM]
Cc1ccc(-n2nc(C)c(C(=O)NCCCN3CCN(c4cccc(Cl)c4)CC3)c2-n2cccc2)cc1	u	u	u	-14%[10.9 µM]
COc1ccc(O)c(C(=O)CC(=O)c2ccccc2)c1	10µM*	16%	13µM*	-86%
Cc1ccc(C(C(=O)NC2CCCCC2)N(C)Cc2ccccc2)cc1 (centres undefined)	-1%	19%	-24%	-12%[10.9 µM]
CCOC(=O)c1[nH]c2ccc(OC)cc2c1NC(=S)N1CCN(c2ccc(F)cc2)CC1	-20%	x	-7%	x
CCc1ccccc1OC[C@@H](O)CN[C@H]1CCCc2ccccc21	32µM*	u	20µM*	-53%
COc1ccccc1CNc1cc(-c2ccccc2C)ncn1	u	13%[11.4 µM]	-26%	-12%
COc1ccc(-c2ccc(NS(=O)(=O)c3cc(C)c(C)cc3C)cc2)nn1	8%	u	-15%	2%[10.9 µM]
Cn1c(O)c(N=N/C(=N/c2ccccn2)c2ccccn2)c2cc(Br)ccc21	-13%	x	-30%	x
Cc1nc2cnc(N(C)C)nc2n(Cc2ccc(F)cc2)c1=O	1%	-2%[11.4 µM]	-2%	x
C=C1CC[C@H]2C(C)(C)[C@H](O)CC[C@]2(C)[C@@H]1COc1ccc2ccc(=O)oc2c1	x	-2%[11.4 µM]	x	x
Cn1c(CSCc2ccc(F)cc2)nnc1SCC(=O)Nc1nccs1	9%	3%	9%	-20%
N#C/C(=C\c1ccc(-c2ccc(F)cc2F)o1)c1nc2ccccc2[nH]1	16µM*	-11%	6.3µM*	-13%[10.9 µM]
CCCCN(C)CCNC(=O)C1CCN(c2nc3ccc(CC)cc3s2)CC1	10µM*	u	16µM*	-9%[10.9 µM]
COc1ccc(CCN2C(=O)CN(C3CCCCCC3)C(=O)C2c2ccc(OC(C)C)c(OC)c2)cc1OC (centres undefined)	6%	u	u	-5%[10.9 µM]
COc1ccccc1-c1nc(NCCc2cnc[nH]2)c2ccccc2n1	1%	-6%[11.4 µM]	-10%	u
O=C1N(Cc2cccc(C(F)(F)F)c2)c2ccccc2S(=O)(=O)N1c1cccc(Cl)c1	7%	u	-20%	-9%[10.9 µM]
Cc1cc(N)c2ccccc2[n+]1CCCCCCCCCCCCCC[n+]1c(C)cc(N)c2ccccc21	u	u	13µM*	-58%
SMILES	p53ts 32C tox	IkB signaling	p53ts 39C kill	Imprint erasure
CC(=O)Nc1ccc2nc(-c3ccccn3)[nH]c2c1	4µM*	1%	6.3µM*	-78%
CCCCCc1nn2cc(-c3ccccc3)nc2s1	u	u	10µM*	-40%[10.9 µM]
CC(=O)c1ccc(NC(=O)COC(=O)c2ccccc2N=Nc2ccc(N(C)C)cc2)cc1	-26%	x	u	x
O=C(Nc1cccc(Cl)c1)N1CC2CCCN2c2ccccc21 (centres undefined)	0%	2%	10µM*	6%[10.9 µM]
CCc1cccc(NC(=O)Cn2c(C(=O)OC)cc3occc32)c1	1%	1%	-20%	-8%[10.9 µM]
CCN(CCCNC(=O)c1cc2c(=O)[nH]c3ccc(C)cc3c2s1)Cc1ccccc1	13µM*	u	13µM*	-23%[10.9 µM]
O=S(=O)(Nc1ccc(Br)cc1)c1ccc2nc(-c3ccccc3)[nH]c2c1	10%	u	u	-12%[10.9 µM]
COc1ccccc1OCC(=O)Nc1ccccn1	10µM*	u	7.9µM*	-92%
COc1ccccc1-n1cc(C(=O)NCC(=O)N2CCN(c3ccccc3)CC2)c2ccccc2c1=O	13µM*	0%	13µM*	-17%
Cc1ccc(OCCSc2nc3ccc(NC(=O)COc4ccc(F)cc4)cc3s2)cc1	0%	-3%	10µM*	-10%[10.9 µM]
NC[C@@H]1O[C@@H](O[C@H]2[C@@H](O)[C@H](O[C@@H]3[C@H](O)[C@H](N)C[C@H](N)[C@H]3O[C@@H]3O[C@@H](CO)[C@H](O)[C@H](O)[C@@H]3N)O[C@H]2CO)[C@H](N)[C@H](O)[C@@H]1O	-10%	u	4%	x
